Whole data set: some 16,000 sequences, median “Z-score” near -0.37, cut for the highest 2% near 3.2. For the sample, the highest values were picked, then their nearest neighbours and some sequences at random.
Tested on: RBM10 RRM1-ZnF (GST-tagged construct)
Assay: RNAcompete 7-mer binding Z-score; higher = stronger binding preference
In short: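 In 1 ml Hepes pH 7.8 buffer with KCl, NaCl, glycerol, DTT, BSA and glutathione Sepharose beads, GST-tagged RBM10 constructs (20 pmol) were incubated for 30 min at 4°C with 1.5 nmol of a designed pool of 241 399 RNAs up to 41 nt. Four 2-min washes at 4°C followed, and bound RNA was detected by microarray hybridisation. Heptamer motif enrichment was expressed as a one-sided Z-score across probes containing each motif.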

Sequence | RNAcompete 7-mer binding Z-score
AUGAGGU | 1.9
GAAUGCU | -0.184
GGGCGAG | 3.37
GCAGGAA | 1.77
GUUCGCA | -0.652
CACAAAA | -0.581
CUGUACU | -0.743
GCGAGGA | 1.93
UUAACGU | -0.324
ACGGGAU | 2.02
AACCAUC | -0.763
AUACACC | -0.795
AGCUAAG | -0.035
CUGCUAU | -0.691
GGGGGUU | 3.67
AGACAGG | 1.59
AAAUGGA | 3.63
UAGGAAG | 1.72
CUGAAGG | 1.22
GGGGAUA | 3.45
GGAGCGC | 1.27
AGAAGCU | -0.48
CAGGGAG | 2.8
CUGGGGU | 2.18
GGAUGAG | 3.4
CUGCGGC | 0.0138

Sequence | RNAcompete 7-mer binding Z-score
GUAGAGG | 3.56
GUUAGGG | 3.73
CCCCGAC | -0.0772
GGGGUUG | 3.76
UAGUGGA | 1.54
GGUAGGG | 4.7
GUGAGGG | 3.75
CGGAAAG | 1.84
GCGAAGG | 2.06
GAGACCA | -0.126
GGGGUCA | 2.86
AAGGAAU | 2.28
GACUUGA | -0.496
GGUGCGG | 2.92
AAGGCCA | -0.00896
GGGUAAC | 2.4
GGGGUGA | 4.16
GAAGGUC | 1.25
GAGCGAG | 3.42
AAGGAAC | 2.26
GCCAGAC | -0.386
UUCAAAU | -0.607
AUUCCUA | -0.756
UGACUCG | -0.487
UGGGAAA | 2.58
GGAGAAG | 3.36

Sequence | RNAcompete 7-mer binding Z-score
CGGGGUU | 2.77
GAUGGUC | 0.563
GGGUAUG | 4.08
AAGUGGU | 1.82
UGUCCAC | -0.558
GGAAAAG | 3.24
AUGGGAC | 2.09
AUGGGAG | 3.64
UGGGGGA | 3.71
GAUAUAU | -0.178
UGGAGUG | 3.08
GAUGAGG | 3.56
GAAGGUA | 3.84
CAAGGAA | 1.48
CGUAGGG | 1.94
CCCUGGA | -0.123
GCCCAUA | -0.805
CCCUUGC | -0.694
AACAACC | -0.72
GCAUUCA | -0.396
CUUACAC | -0.841
GUGGAGC | 2.91
GGCAGUC | 0.28
UGAAGGG | 3.82
GUCCGGU | 0.082
GGGAGCC | 0.917

Sequence | RNAcompete 7-mer binding Z-score
CGAAUGG | 1.29
AAUCGAA | -0.181
UGAAGGU | 2.57
AGUCCCA | -0.714
AGGGCGG | 2.1
AGGGUGG | 4.42
AUAGGCG | 0.781
GGGUAGC | 2.73
AGGUGGG | 3.76
GUGUAAA | 0.618
CAUCACC | -0.795
AUAAGGA | 2.08
AAGGAAG | 3.84
UAUGGAA | 1.22
GAAUCGG | 1.41
GGAGGUG | 3.72
UCGAGCG | 0.0723
AACCCCA | -0.483
GUAGGGG | 4.54
GAAGACG | 1.09
GUUCUAA | -0.552
ACGGUGG | 2.76
CCAGGGG | 1.46
UUAUAAC | -0.704
UUGGGAU | 2
GAGGUAA | 2.23

Sequence | RNAcompete 7-mer binding Z-score
GAGGCCG | 0.0723
GGGAUGC | 3.06
ACGGGAA | 3.12
CCACGUA | -0.578
CGUGGGC | 1.85
UGUGUCG | 0.043
GCUUCCC | -0.665
CAAUGGA | 1.1
GAGUGGU | 2.46
UACGGAA | 0.699
AGGUAGC | 0.803
CGCGGGG | 2.15
UCGCGUA | -0.532
CCCUUAU | -0.831
CUCGCAC | -0.587
UAUUGGC | -0.201
UGGGAUG | 3.61
ACUUCUC | -0.841
AGGGGAG | 2.9
AGGUGGA | 3.15
CGUGGGA | 2.33
CGAACAU | -0.503
CAGCAAG | -0.0804
UGGUGUA | 1.52
UGUCUCG | -0.649
UUGGUUG | 0.917

Sequence | RNAcompete 7-mer binding Z-score
ACCGGGU | 0.631
UUUAGGC | -0.321
CCCUGUG | -0.327
UCGAAGA | -0.171
AAGGUAU | 2.13
GGUGGGA | 4.26
AUAGGGU | 3.61
ACUCUCG | -0.785
GAUUGGG | 3.62
GUCUGAC | -0.529
CACCAAU | -0.639
UUAUGAU | -0.353
ACGACAC | -0.496
GAACGGU | 1.64
UACUUUC | -0.974
CCAGCAA | -0.617
AUGGAAA | 2.57
AUGGGCA | 2.11
GAGCGGG | 3.61
AUGGUGG | 3.82
UGCCGAC | -0.652
CCGCUCC | -0.474
CGAAGGU | 1.5
AGGAAGA | 1.7
AGGGGUC | 1.98
ACGAGGG | 3.35

Sequence | RNAcompete 7-mer binding Z-score
ACUAUAC | -0.642
CGCGGGA | 1.05
CGUAGGU | 0.949
GAGUGUA | 0.972
CUACAGA | -0.636
UAGGGUA | 3.47
GAGGGGU | 3.59
CGACUUC | -0.785
GCGUUUG | 0.131
GUUGAGG | 3.36
CGCCAUA | -0.594
AGGCAGG | 1.8
GGCUUAG | 0.527
UGAUGAC | -0.0512
CGUGCUG | -0.149
CAGGGUG | 3.21
UCAGAUC | -0.604
GUGGGAU | 3.68
CGGGAUA | 1.56
GGGUUGG | 4.64
GCAUUCU | -0.785

From the supplement of paper PMC5499739
